Source: PubChem
IL-1B inflam inh: inflammasome signaling inhibition, IL-1 beta readout. THP-1 LPS/ATP IL-1B secretion, AlphaLISA, 16 h; hits give low values. 4.7% of 360,000 active. activity change, % at 57.5 µM; in the data active means activity change below about -50%; inconclusive means mostly about -30% to -49%
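Secreted IL-1B measured by AlphaLISA bead assay after 16 h compound exposure of THP-1 cells; compounds (final up to 57.5 uM) added 1 h before LPS (250 ng/mL) and ATP (1.25 mM) stimulation; lower signal means less secretion.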
HT1080-NT tox: kills 2HG-producing HT-1080-NT fibrosarcoma cells; HT-1080-NT fibrosarcoma viability, CellTiter-Glo ATP luminescence, 48 h; Potency, µM (top dose mostly 46.1 µM), without a hit: top-dose activity, negative = less viability, hits mostly cytotoxic; 1.6% of 360,000 active; AID 686970;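 further: NT is the 2HG producing partner of a matched IDH1 knockdown line; potency means the concentration at half of the fitted maximal effect; 0% = DMSO-treated cells and -100% = media-only wells without cells; nearly all actives have a fitted effect of over 55% in size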
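Viability by CellTiter-Glo luminescence after 48 h compound exposure at 37C of HT-1080-NT cells (750/well, RPMI, 5% FBS). % activity scaled between DMSO wells and medium-only wells, then curve-fitted and categorized by curve class.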
TDP1 cell noCPT: qHTS for Inhibitors of human tyrosyl-DNA phosphodiesterase 1 (TDP1): qHTS in cells in absence of CPT; DT40 Tdp1-/- hTDP1 cells, no CPT, ATP luminescence, 48 h; AID 686978, 2013; Potency, µM (top dose mostly 46.2 µM), for the others: at the highest dose activity change, negative = growth inhibition, hits mostly inhibitors; 15% of 420,000 active; further: potency means the concentration at half of the fitted maximal effect; nearly all actives have a fitted effect of over 55% in size
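Compound effects on proliferation are scored in DT40 Tdp1-/-;hTDP1 cells in the absence of CPT. ATP levels (CellTiter-Glo luminescence) are recorded after a ≥48 hr, 37 °C incubation.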
HT1080 IDH1KD tx: kills HT-1080 cells with IDH1 knockdown | 2% of 360,000 active | Potency, µM (doses to about 46.1 µM), for the others: at the top dose activity, negative = toxicity, most hits filed as cytotoxic | AID 686971 | HT-1080 IDH1 knockdown viability, ATP luminescence, 48 h;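 further: potency means the concentration at half of the fitted maximal effect; 0% = DMSO wells and -100% = cell-free medium wells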
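IDH1KD HT-1080 cells, 750/well, RPMI + 5% FBS; compound pinned after 2 h settling; 48 h, 37 °C; CellTiter-Glo luminescence; % activity normalised to DMSO and no-cell wells; curves fitted, classed by r2 and efficacy.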
DT40 TDP1 CPT: growth inhibition of DT40 Tdp1-/-;hTDP1 cells with camptothecin (screen for TDP1 inhibitors). 12% of 420,000 active. chicken DT40 Tdp1-/-;hTDP1 cells + 20 nM CPT, ATP luminescence, 48 h. AID 686979. Potency, µM (top dose mostly 46.2 µM), for inactives: at the top dose activity change, negative = growth inhibition, actives largely listed as inhibitors; further: potency means the concentration at half of the fitted maximal effect; nearly all actives have a fitted effect of over 55% in size
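Cell growth measured by CellTiter-Glo luminescence after a minimum 48 h, 37 C compound exposure with 20 nM CPT in Tdp1-knockout DT40 cells stably expressing hTDP1, seeded 400/well; qHTS titration format.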
Numbers without * were called inactive; ? = inconclusive; nt = no result shown; [ ] = remark or other dose. The list is not random: actives were taken first. Their share in the collection is about 19%. Unless noted, the call rests on the fitted dose curve; in most records, active means well fitted curve in the direction sought with a large enough effect; inconclusive means small, poorly fitted or top-dose-only effect, or another doubt; inactive means no such curve, though single readings can be large; an effect the other way counts as inactive or inconclusive. Unless noted, on the % scale 0 is the no-effect control and ±100 the full control effect.

SMILES	IL-1B inflam inh	HT1080-NT tox	TDP1 cell noCPT	HT1080 IDH1KD tx	DT40 TDP1 CPT
Nc1c(C(=O)Nc2ccc(F)cc2)sc2nc(-c3ccco3)ccc12	-4	-19%	?	-19%	?
CCOc1ccc(OCc2ccc(C(=O)N(CC)CC)cc2)cc1	0	7%	15µM*	-4%	?
Cc1nn(CCCC(=O)NCCc2ccc(Cl)cc2)c(=O)c2nn(-c3ccccc3)c(C)c12	-8	0%	?	10%	?
Cc1nn(-c2ccccc2)c(C)c1NC(=O)COC(=O)c1cc(Br)ccc1O	-14	-3%	-14%	-1%	-4%
O=C(c1cccc(-c2nnc(-c3ccccc3)o2)c1)N1CCCCCC1	-14	5%	14µM*	-2%	?
CCc1ccccc1OCC(=O)Nc1cccc(S(=O)(=O)N2CCCC2)c1	-3	-9%	16µM*	-10%	?
CC(=O)N(C)c1ccc(NC(=O)Nc2ccccc2C)cc1	16	?	-1%	-2%	-8%
O=[N+]([O-])c1ccc(-c2nn(-c3ccccc3)cc2/C=N/n2c(-c3ccncc3)n[nH]c2=S)cc1	17	20%	18µM*	16%	?
COc1ccc(-n2nc3ccc(NC(=O)c4c(OC)cccc4OC)cc3n2)cc1	nt	nt	15µM*	nt	16µM*
COc1ccc(C(=O)N/N=C/c2ccc(OC(=O)c3ccccc3)cc2)cc1	-8	-3%	-16%	6%	-12%
O=C1OCCN1c1c(-c2ccccc2)c(N2CCOCC2)nc2ccccc12	16	0%	15µM*	-8%	12µM*
COC(=O)C[C@H]1CC[C@@H](NS(=O)(=O)c2ccccc2)[C@@H](CO)O1	14	19%	7%	12%	13%
CN1CCN(S(=O)(=O)NC[C@H]2O[C@@H](n3cnc4c(N)ncnc43)[C@H](O)[C@@H]2O)CC1	12	?	19%	0%	5%
Clc1cccc(Nc2ncnc3c2cnn3-c2ccccc2)c1	-11	-20%	?	-17%	?
COC(=O)c1[nH]c2ccccc2c1NC(=O)CN1CCN(c2cccc(OC)c2)C(C)C1 (stereo unspecified)	-11	-19%	18µM*	?	23µM*
O=C(Cc1ccccc1)NNC(=O)Nc1cccc(Cl)c1	-18	-13%	-17%	0%	-24%
COc1ccc(N2CC(O)=C(c3nc(-c4ccc(F)cc4)cs3)C2=N)cc1OC	-1	-2%	18µM*	-14%	?
O=C(c1cc2c(c(-c3cccc(-c4ccc(F)cc4)c3)n1)[C@H](CCO)N(C(=O)c1ccc3c(c1)OCO3)C2)N1CCOCC1	?	21µM*	?	?	?
O=C1NC(Cc2ccc(O)cc2)c2nc3cc(Cl)ccc3c(=O)n2-c2cc3ccccc3cc21 (stereo unspecified)	17	23µM*	-19%	16µM*	-1%
COc1cc2nc(CN(CCO)C3CS(=O)(=O)CC3O)nc(N3CCCCC3)c2cc1OC (stereo unspecified)	nt	nt	-4%	nt	-6%[9.04 µM]
CCOc1ccccc1N1CCN(C(=O)C2c3ccccc3Oc3ccccc32)CC1	-9	?	23µM*	18µM*	23µM*
Cc1nc2ccc(C(=O)N3CCN(C(=O)c4ccco4)CC3)cn2c1N(C)C(=O)CCc1ccccc1	1	22%	-4%	12%	-1%
O=C(NCCc1ccc(F)cc1)c1ccc([N+](=O)[O-])cc1	-8	18%	-10%	13%	-16%
Cn1c(/C(C#N)=C/c2ccncc2)nc2ccccc21	-52*	-1%	21µM*	3%	?
Clc1cccc(CN2CCN(Cc3nc(CCc4ccccc4)no3)CC2)c1	-20	-17%	-13%	-6%	?
SMILES	IL-1B inflam inh	HT1080-NT tox	TDP1 cell noCPT	HT1080 IDH1KD tx	DT40 TDP1 CPT
O=C(NC(=S)Nc1cccc(CO)c1)c1ccc(-c2ccccc2)cc1	-10	-22%	13µM*	-20%	23µM*
Cc1ccc(S(=O)(=O)NCc2ccncc2)c(C)c1C	-6	-20%	1.3µM*	?	1.8µM*
COc1ccc(S(=O)(=O)CCC(=O)N2CCN(c3cccc(Cl)c3)CC2)cc1	-26	8%	10µM*	4%	18µM*
CC1CN(C(=O)NCc2ccccc2)c2cc(Cl)ccc2O1 (stereo unspecified)	-20	-5%	?	-11%	?
CC(C)c1nc(SCC(=O)NCc2ccccc2)n[nH]1	17	15%	18%	9%	0%
COc1ccc(C(=O)N2CCN(c3ccc(C)c(C)c3)CC2)cc1OC	21	-4%	16µM*	-1%	?
CCOc1ncccc1C(=O)N1CCCSC1=Nc1ccc(C(C)=O)cc1	3	-2%	-4%	-5%	-16%
COc1ccccc1-n1c(-c2ccccc2)c[nH]c1=S	41	0%	16µM*	1%	18µM*
CCC(=O)N1CCc2cc(Br)cc(S(=O)(=O)N3CCC(C(=O)N(CC)CC)CC3)c21	nt	nt	?	nt	0%
C[C@H]1COC(=O)[C@@H](Cc2ccc(F)cc2)C/C=C\C[C@H](CC(=O)N(CCO)Cc2ccccc2)C(=O)N1	24	-10%	23µM*	-4%	21µM*
C=C(Br)COC(c1ccco1)[C@H](Cc1ccccc1)NC(=O)OC(C)(C)C (stereo partly specified)	nt	nt	11µM*	nt	?
NC(=S)N=Nc1c(O)[nH]c2c(Cl)cc(Cl)cc12	?	?	4.6µM*	-21%	16µM*
COc1cccc(C2=N/C(=C\N(C)C)C(=O)O2)c1	-61*	15%	23µM*	13%	?
CCOC(=O)c1c(C)[nH]c(C)c1S(=O)(=O)NCC(=O)N1CCN(c2ccccc2F)CC1	nt	nt	-28%	nt	?
COc1ccccc1-c1ncn(Cc2cccc(-c3ccccc3)c2)c1-c1ccco1	?	?	16µM*	?	26µM*
CCOC(=O)c1cnc2c(C)cccc2c1Nc1ccc(OC(C)C)cc1	nt	nt	23µM*	nt	?
O=C(Nc1cccc(S(=O)(=O)N2CCOCC2)c1)c1cc(S(=O)(=O)N2CCOCC2)c(Cl)cc1Cl	-1	-20%	?	-6%	15µM*
CC(=O)c1cccc(NC2c3ccccc3C(=O)N2Cc2ccc3c(c2)OCO3)c1 (stereo unspecified)	-10	-10%	21µM*	-8%	?
COc1ccc(CCNC(=O)c2c[nH]c3ccccc3c2=O)cc1OC	-8	3%	?	6%	?
